PubChem BioAssay (Tox21)
Results filed as inconclusive are left out. Activity calls are given as the source filed them. Calls come from the whole dose curve; as a rule, active = well fitted curve in the direction sought with a large enough effect in the repeat runs; inconclusive = weak or mixed curves; inactive = no such curve, though single readings can be large; an effect the other way counts as inactive or inconclusive.

assay: qHTS assay to identify small molecule antagonists of the estrogen related receptor (ERR) signaling pathway - cell viability counter screen (AID 1224818); conditions: ERR reporter cell line viability counter screen; series mostly up to 46.1 µM; viability change, negative = cytotoxic: at the top concentration;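 note: viability measured after 17.5 h of compound exposure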
Outline: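 Cells carrying the ERR pathway reporter were seeded and incubated for 6 hours before compound addition. After a 17.5-hour exposure at 37 C, live-cell protease activity was measured by CellTiter-Fluor fluorescence following 30 minutes of incubation.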
% is set by controls: 0 for no effect and ±100 for the full control effect; potency is the fitted concentration of half-maximal effect.

Structure (SMILES) | viability change, negative = cytotoxic | Potency
C[C@@H](NCCc1ccc(O)cc1)[C@@H](O)c1ccc(O)cc1 | 12.4% (inactive) | –
CC(C)Cn1c(=O)n(C)c(=O)c2[nH]cnc21 | 14.7% (inactive) | –
Nc1ncnc2c1ncn2C1CCCO1 (stereo unspecified) | 5.5% (inactive) | –
C=CC[C@H](N)C(=O)O | 12.9% (inactive) | –
N=c1ccn2c(n1)O[C@H]1C(O)[C@@H](CO)O[C@H]12 (stereo partly specified) | 5.71% (inactive) | –
COc1cc(CC(=O)O)ccc1O | 3.26% (inactive) | –
CNCCNS(=O)(=O)c1cccc2cnccc12 | -3.69% (inactive) | –
COC(=O)[C@H]1[C@H]2C[C@H]3c4[nH]c5ccccc5c4CCN3C[C@H]2CC[C@@H]1O | 12.3% (inactive) | –
N[C@@H](CC(=O)O)C(=O)O | 7.39% (inactive) | –
Nc1nc2ccc(Cl)cc2n2c(-c3ccccc3)nnc12 | 3.24% (inactive) | –
CN(C)C(N)=NCCC[C@H](N)C(=O)O | 11.2% (inactive) | –
N[C@H](CO)C(=O)O | 1.56% (inactive) | –
O=c1cc(-c2ccccc2)oc2c(O)c(O)ccc12 | -12.3% (inactive) | –
CN1CC(O)C(O)C(O)C1CO (stereo unspecified) | 12.4% (inactive) | –
CCN(CC)CCCCNc1ncc2cc(-c3c(Cl)cccc3Cl)c(NC(=O)NC(C)(C)C)nc2n1 | – | 22 µM (active)
O=C(O)CCCC[C@@H]1CCSS1 | 4.09% (inactive) | –
COc1ccccc1CNCCCCCCNCCCCCCCCNCCCCCCNCc1ccccc1OC | 3.45% (inactive) | –
NCCCS(=O)(=O)O | -17.2% (inactive) | –

assay: qHTS assay to identify small molecule antagonists of the estrogen related receptor (ERR) signaling pathway (AID 1224819; note: nearly all actives have a fitted effect of over 50% in size;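 for activity change, negative = inhibition: luminescence from an ERR-driven luciferase reporter measured with One-Glo reagent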); conditions: ERR reporter cell line, luciferase inhibition; series mostly up to 46.1 µM; activity change, negative = inhibition: at the top concentration
Outline: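 Compounds dissolved in DMSO were pin-transferred onto ERR cells that had been plated 6 h earlier, and cells were then incubated 18 h at 37 C; signal was luciferase luminescence via One-Glo.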

Structure (SMILES) | activity change, negative = inhibition | Potency
N[C@@H](CCCC(=O)O)C(=O)O | 10.9% (inactive) | –
O=C(O)Cc1c[nH]c2ccc(O)cc12 | -23.2% (inactive) | –
CC1CNCCN1S(=O)(=O)c1cccc2cnccc12 (stereo unspecified) | 10.2% (inactive) | –
NC[C@@H]1O[C@H](c2ccccc2)Cc2c1ccc(O)c2O | -1.85% (inactive) | –
CC(C)NC[C@@H](O)c1ccc(O)c(O)c1 | 9.3% (inactive) | –
CN1C2CCC1CC(OC(=O)C(O)c1ccccc1)C2 (stereo unspecified) | 4.51% (inactive) | –
CS(=O)(=O)c1cccc(CNc2nc(Nc3ccc4c(c3)CCC(=O)N4)ncc2C(F)(F)F)c1 | -23.5% (inactive) | –
CCCCCC(O)CCCC(=O)O (stereo unspecified) | 6.96% (inactive) | –
NC1C=CC=C(C(=O)O)C1 (stereo unspecified) | -24.6% (inactive) | –
O=C1NC(=O)/C(=C/c2ccc(-c3ccc(F)cc3O)o2)S1 | -15.1% (inactive) | –
NCCCCNCCCN | -4.06% (inactive) | –
CN(C)CCCc1cc(C(=O)Nc2ccc(-c3ccncc3)cc2)ccc1O | -8.8% (inactive) | –
Cc1ccc2c(c1)C(N1CCN(C)CC1)=Nc1cccnc1N2 | -10.6% (inactive) | –
NS(=O)(=O)c1ccc(-n2nc(C(F)(F)F)cc2-c2ccc(Cl)cc2)cc1 | -23.9% (inactive) | –
CC(C)C[C@H](NC(=O)[C@H](O)[C@H](N)Cc1ccccc1)C(=O)O | 0.69% (inactive) | –
CSc1nc(N)c2ncn([C@@H]3O[C@H](COP(=O)(O)OP(=O)(O)OP(=O)(O)O)C(O)[C@H]3O)c2n1 (stereo partly specified) | -6.23% (inactive) | –
CCNC(=O)[C@H]1O[C@@H](n2cnc3c(N)nc(NCCc4ccc(CCC(=O)O)cc4)nc32)[C@H](O)C1O (stereo partly specified) | -2.14% (inactive) | –
OC[C@H]1O[C@@H](n2cnc3c(NC4CCCCC4)ncnc32)[C@H](O)[C@@H]1O | 13.8% (inactive) | –
NC1(C(=O)O)CCCCC1 | 5.03% (inactive) | –

Structure (SMILES) | activity change, negative = inhibition | Potency
O=C(O)c1cc2cc(Cc3cccnc3)ccc2o1 | 12.6% (inactive) | –
C[C@@H](NCCc1ccc(O)cc1)[C@@H](O)c1ccc(O)cc1 | -5.69% (inactive) | –
CC(C)Cn1c(=O)n(C)c(=O)c2[nH]cnc21 | 2.08% (inactive) | –
Nc1ncnc2c1ncn2C1CCCO1 (stereo unspecified) | -7.96% (inactive) | –
C=CC[C@H](N)C(=O)O | 8.03% (inactive) | –
N=c1ccn2c(n1)O[C@H]1C(O)[C@@H](CO)O[C@H]12 (stereo partly specified) | 9.24% (inactive) | –
COc1cc(CC(=O)O)ccc1O | -17.3% (inactive) | –
CNCCNS(=O)(=O)c1cccc2cnccc12 | – | 21.1 µM (active)
COC(=O)[C@H]1[C@H]2C[C@H]3c4[nH]c5ccccc5c4CCN3C[C@H]2CC[C@@H]1O | 6.81% (inactive) | –
N[C@@H](CC(=O)O)C(=O)O | 10.4% (inactive) | –
Nc1nc2ccc(Cl)cc2n2c(-c3ccccc3)nnc12 | -16.8% (inactive) | –
CN(C)C(N)=NCCC[C@H](N)C(=O)O | 7.43% (inactive) | –
N[C@H](CO)C(=O)O | 8.65% (inactive) | –
O=c1cc(-c2ccccc2)oc2c(O)c(O)ccc12 | -23.1% (inactive) | –
CN1CC(O)C(O)C(O)C1CO (stereo unspecified) | 7.01% (inactive) | –
CCN(CC)CCCCNc1ncc2cc(-c3c(Cl)cccc3Cl)c(NC(=O)NC(C)(C)C)nc2n1 | – | 2.37 µM (active)
O=C(O)CCCC[C@@H]1CCSS1 | 16.8% (inactive) | –
COc1ccccc1CNCCCCCCNCCCCCCCCNCCCCCCNCc1ccccc1OC | 8.86% (inactive) | –
NCCCS(=O)(=O)O | -14.6% (inactive) | –
